Counter-ions that a name gives are not always drawn.

Experimental findings from the supplement of paper PMC9950053 are described below.

In the test the test system is Danio rerio larvae (5 dpf). Briefly: combined upward orientation toward moving lines (periods 7-14) minus DMSO control (percentage points); higher = more orientation with moving lines than DMSO larvae. Particulars: 10 µM; exposure time: 3 h pre-incubation + 3 h imaging. As to the method:
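Wild-type 5 dpf zebrafish larvae (n=48 per drug, 96-well plates, 28.5 °C) were exposed to Tocris FDA-approved library compounds at 10 µM (0.1% DMSO) for 3 h before and 3 h during imaging. Images were taken every 6 s during visual (moving coloured lines) and acoustic stimuli, and larvae were tracked with the DeepLabCut-based Z-LaP Tracker. Each behavioural measure is the treated-group mean minus the DMSO vehicle control mean (n=844), in percentage points. This mapping covers compounds with 4-character plate codes.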
With `COC(c1ccccc1)(c1ccccc1)[C@H](Oc1nc(C)cc(C)n1)C(=O)O` [Ambrisentan], the “combined upward orientation toward moving lines” value is -0.152.
Turning to `CCOc1nc2cccc(C(=O)O)c2n1Cc1ccc(-c2ccccc2-c2noc(=O)[nH]2)cc1` [Azilsartan], the “combined upward orientation toward moving lines” value is 1.61.
Next, `CN1CC2c3ccccc3Oc3ccc(Cl)cc3C2C1` (stereo not given) [Asenapine maleate]: -7.05; `CN(CCOc1ccc(CC2SC(=O)NC2=O)cc1)c1ccccn1` (stereo not given) [Rosiglitazone]: -10.5; `CC(C)(C#N)c1cc(Cn2cncn2)cc(C(C)(C)C#N)c1` [Anastrozole]: -0.152.
Under `CN(C)CCc1c[nH]c2ccc(Cn3cncn3)cc12` [Rizatriptan benzoate] stands -1.53; under `Cc1nc(-c2ccc(OCC(C)C)c(C#N)c2)sc1C(=O)O` [Febuxostat], -3.47; under `CCCc1nc2c(C)cc(-c3nc4ccccc4n3C)cc2n1Cc1ccc(-c2ccccc2C(=O)O)cc1` [Telmisartan], -1.92.
Next, `CCCN(CCC)S(=O)(=O)c1ccc(C(=O)O)cc1` [Probenecid]: -6.67.
For `CC(C)N(CCCCOCC(=O)NS(C)(=O)=O)c1cnc(-c2ccccc2)c(-c2ccccc2)n1` [Selexipag], the “combined upward orientation toward moving lines” value is -4.38.
Under `CN1CCC[C@@H]1CCO[C@](C)(c1ccccc1)c1ccc(Cl)cc1` [Clemastine fumarate] stands 4.64.
Under `O=C(c1ccc(OCCN2CCCCC2)cc1)c1c(-c2ccc(O)cc2)sc2cc(O)ccc12` [Raloxifene hydrochloride] stands -2.81.
Under `CCCCC1=NC2(CCCC2)C(=O)N1Cc1ccc(-c2ccccc2-c2nnn[nH]2)cc1` [Irbesartan] stands -8.87.
As for `CCCc1nc(C(C)(C)O)c(C(=O)O)n1Cc1ccc(-c2ccccc2-c2nnn[nH]2)cc1` [Olmesartan], the “combined upward orientation toward moving lines” value was -6.03.
Next, `CC1CNc2c(cccc2S(=O)(=O)N[C@@H](CCCNC(=N)N)C(=O)N2CC[C@@H](C)C[C@@H]2C(=O)O)C1` (stereo not given in full) [Argatroban]: 0.479.
Next, `Clc1ccc(COC(Cn2ccnc2)c2ccc(Cl)cc2Cl)c(Cl)c1` (stereo not given) [Miconazole nitrate]: -3.31.
Next, `CC(C)c1nc(N(C)S(C)(=O)=O)nc(-c2ccc(F)cc2)c1/C=C/[C@@H](O)C[C@@H](O)CC(=O)O` [Rosuvastatin calcium]: 4.67.
Take `Brc1c(NC2=NCCN2)ccc2nccnc12`: the “combined upward orientation toward moving lines” value is -1.14.
Next, `CC/C(=C(\c1ccccc1)c1ccc(OCCN(C)C)cc1)c1ccccc1` [Tamoxifen citrate]: -3.88; `Cc1ccccc1C(=O)Nc1ccc(C(=O)N2CCCC(O)c3cc(Cl)ccc32)c(C)c1` (stereo not given) [Tolvaptan]: -0.0581; `Nc1cccc2c1CN(C1CCC(=O)NC1=O)C2=O` (stereo not given) [Lenalidomide]: 2.56.
Under `Nc1nc2c(ncn2COCCO)c(=O)[nH]1` [Acyclovir] stands 0.15.
Under `CN1CC[C@@H](NC(=O)Nc2ccc(C#N)cc2)C[C@@H]1c1nc2ccccc2[nH]1` stands 4.61.
For the compound `CCOC(=O)C1=C(C)NC(C)=C(C(=O)OC)C1c1cccc(Cl)c1Cl` (stereo not given) [Felodipine], the “combined upward orientation toward moving lines” value is -3.05.
In the case of `CCN(Cc1ccncc1)C(=O)C(CO)c1ccccc1` (stereo not given) [Tropicamide], the “combined upward orientation toward moving lines” value worked out at 3.89.
Under `OCCOCCN1CCN(C2=Nc3ccccc3Sc3ccccc32)CC1` [Quetiapine hemifumarate] stands -3.4; under `CO[C@H]1/C=C/O[C@@]2(C)Oc3c(C)c(O)c4c(O)c(c5c(nc6cc(C)ccn65)c4c3C2=O)NC(=O)/C(C)=C\C=C\[C@H](C)[C@H](O)[C@@H](C)[C@@H](O)[C@@H](C)[C@H](OC(C)=O)[C@@H]1C` [Rifaximin], -3.95; under `COC(=O)C1=C(C)NC(C)=C(C(=O)OC(C)C)C1c1cccc2nonc12` (stereo not given) [Isradipine], -3.59.
Next, `NS(=O)(=O)Cc1noc2ccccc12` [Zonisamide]: 1.75; `CN1CCN(CCCN2c3ccccc3Sc3ccc(Cl)cc32)CC1` [Prochlorperazine dimaleate]: 0.242; `Nc1cc(N2CCCCC2)nc(N)[n+]1[O-]` [Minoxidil]: -2.16.
Take `COc1cc(Nc2c(C#N)cnc3cc(OCCCN4CCN(C)CC4)c(OC)cc23)c(Cl)cc1Cl` [Bosutinib]: the “combined upward orientation toward moving lines” value was -2.87.
Next, `Nc1nc(NC2CC2)c2ncn([C@H]3C=C[C@@H](CO)C3)c2n1` [Abacavir hemisulfate]: -1.52.
Next, `COCCCOc1cc(C[C@@H](C[C@H](N)[C@@H](O)C[C@H](C(=O)NCC(C)(C)C(N)=O)C(C)C)C(C)C)ccc1OC` [Aliskiren hemifumarate]: -2.45.
Next, `Nc1nc2[nH]cc(CCc3ccc(C(=O)N[C@@H](CCC(=O)O)C(=O)O)cc3)c2c(=O)[nH]1` [Pemetrexed]: -1.85; `CC(C)(C)NC(=O)[C@@H]1C[C@@H]2CCCC[C@@H]2CN1C[C@@H](O)[C@H](Cc1ccccc1)NC(=O)[C@H](CC(N)=O)NC(=O)c1ccc2ccccc2n1` [Saquinavir mesylate]: -6.24.
For `CC(=O)Oc1ccccc1C(=O)O` [Aspirin], the “combined upward orientation toward moving lines” value was -3.93.
With `CN1CC(=O)N2[C@H](c3ccc4c(c3)OCO4)c3[nH]c4ccccc4c3C[C@@H]2C1=O` [Tadalafil], the “combined upward orientation toward moving lines” value was -7.35.
Turning to `CCOc1cc(CC(=O)N[C@@H](CC(C)C)c2ccccc2N2CCCCC2)ccc1C(=O)O` [Repaglinide], the “combined upward orientation toward moving lines” value is -4.89.
On to `CC(CCc1ccc(O)cc1)NCCc1ccc(O)c(O)c1` (stereo not given) [Dobutamine hydrochloride], for which the “combined upward orientation toward moving lines” value was determined as 0.917.
